# Test results reported in paper PMC7862700, “An all-to-all approach to the identification of sequence-specific readers for epigenetic DNA modifications on cytosine”.
# Tests used:
# Experiment in all cases: DAPPL (digital affinity profiling via proximity ligation, sequencing); 10 mM Tris-HCl pH 7.5, 50 mM NaCl, 1 mM DTT, 4% glycerol, room temperature, 30 min; GST-TFs on glutathione beads, 16-mer random dsDNA library, 0.1% formaldehyde crosslink after washing; high values mean tight binding
# FLI1 = target: T1, FLI1 (Homo sapiens, UniProt Q01543 1-452); settings: protein: recombinant; tags: N-terminal GST; dsDNA, one strand shown
# T1 sequence: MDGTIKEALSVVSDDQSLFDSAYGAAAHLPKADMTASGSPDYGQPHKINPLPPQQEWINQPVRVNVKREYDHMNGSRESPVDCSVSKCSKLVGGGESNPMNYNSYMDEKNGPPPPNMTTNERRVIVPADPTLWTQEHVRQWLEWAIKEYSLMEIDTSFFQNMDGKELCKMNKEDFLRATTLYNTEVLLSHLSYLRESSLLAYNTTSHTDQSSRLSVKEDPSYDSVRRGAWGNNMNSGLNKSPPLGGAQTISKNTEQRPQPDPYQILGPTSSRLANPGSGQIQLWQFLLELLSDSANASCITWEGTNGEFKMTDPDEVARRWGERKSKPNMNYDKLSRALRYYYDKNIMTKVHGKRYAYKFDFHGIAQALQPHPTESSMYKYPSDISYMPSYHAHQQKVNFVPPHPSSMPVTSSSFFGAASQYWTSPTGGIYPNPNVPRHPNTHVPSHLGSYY
# Summary of the method: (§1)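 Pools of DNA-barcoded human transcription factors, expressed in yeast as GST fusions on glutathione beads and combined with a tag-only sample, were incubated with 200 nmole of a 16-mer random double-stranded DNA library. Incubation took 30 min at room temperature in Tris/NaCl/DTT/glycerol buffer and was followed by washing, 0.1% formaldehyde crosslinking, proximity ligation (BsaI/T4 ligase, 1 h, 37 °C), PCR amplification and sequencing on an Illumina NextSeq500. Binding signal is the ratio of a hexamer's read frequency for a factor to its frequency for the tag-only sample.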
# ELK1 = target: T2, ELK1 (Homo sapiens, UniProt P19419 1-428); settings: protein: recombinant; tags: N-terminal GST; dsDNA, one strand shown
# T2 sequence: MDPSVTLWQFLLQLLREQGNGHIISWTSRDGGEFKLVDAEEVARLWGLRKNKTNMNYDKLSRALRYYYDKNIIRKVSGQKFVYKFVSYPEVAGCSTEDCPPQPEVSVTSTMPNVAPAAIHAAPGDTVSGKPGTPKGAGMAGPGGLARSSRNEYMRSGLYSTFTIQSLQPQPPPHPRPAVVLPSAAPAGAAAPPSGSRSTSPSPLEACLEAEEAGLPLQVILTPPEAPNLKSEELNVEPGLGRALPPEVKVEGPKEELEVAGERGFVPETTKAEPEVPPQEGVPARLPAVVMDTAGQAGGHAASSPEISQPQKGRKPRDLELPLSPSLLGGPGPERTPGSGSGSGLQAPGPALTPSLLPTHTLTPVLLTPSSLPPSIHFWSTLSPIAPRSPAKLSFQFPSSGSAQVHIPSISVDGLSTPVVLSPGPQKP
# Summary of the method: as §1
# GABPA = target: T3, GABPA (Homo sapiens, UniProt Q06546 1-454); settings: protein: recombinant; tags: N-terminal GST; dsDNA, one strand shown
# T3 sequence: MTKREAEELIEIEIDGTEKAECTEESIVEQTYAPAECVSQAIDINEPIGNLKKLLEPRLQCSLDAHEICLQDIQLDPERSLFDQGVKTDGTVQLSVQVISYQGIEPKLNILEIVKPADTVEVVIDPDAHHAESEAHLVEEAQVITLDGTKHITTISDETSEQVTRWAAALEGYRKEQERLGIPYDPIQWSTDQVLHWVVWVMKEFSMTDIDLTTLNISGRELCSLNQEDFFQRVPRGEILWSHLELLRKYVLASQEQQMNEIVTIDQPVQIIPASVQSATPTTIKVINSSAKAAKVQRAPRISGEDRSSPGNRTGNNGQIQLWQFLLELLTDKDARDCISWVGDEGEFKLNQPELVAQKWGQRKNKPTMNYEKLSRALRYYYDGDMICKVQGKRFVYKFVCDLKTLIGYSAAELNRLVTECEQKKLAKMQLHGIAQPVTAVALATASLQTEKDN
# Summary of the method: as §1
# ERG = target: T4, ERG (Homo sapiens, UniProt P11308 1-479); settings: protein: recombinant; tags: N-terminal GST; dsDNA, one strand shown
# T4 sequence: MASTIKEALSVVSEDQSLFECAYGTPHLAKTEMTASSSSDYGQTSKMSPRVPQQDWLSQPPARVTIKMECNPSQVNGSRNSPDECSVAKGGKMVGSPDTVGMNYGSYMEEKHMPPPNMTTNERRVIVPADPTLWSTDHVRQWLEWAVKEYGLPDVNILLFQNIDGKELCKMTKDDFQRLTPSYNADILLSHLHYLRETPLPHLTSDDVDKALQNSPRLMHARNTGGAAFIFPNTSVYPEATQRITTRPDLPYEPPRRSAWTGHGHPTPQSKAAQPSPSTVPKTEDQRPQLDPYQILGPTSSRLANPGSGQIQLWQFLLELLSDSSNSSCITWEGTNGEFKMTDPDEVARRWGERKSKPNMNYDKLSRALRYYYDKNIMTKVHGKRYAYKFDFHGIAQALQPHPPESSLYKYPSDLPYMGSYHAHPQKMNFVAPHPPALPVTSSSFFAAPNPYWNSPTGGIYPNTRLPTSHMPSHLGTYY
# Summary of the method: as §1
# ELF1 = ELF1 (Homo sapiens, UniProt P32519 1-619); settings: protein: recombinant; tags: N-terminal GST; dsDNA, one strand shown
# Summary of the method: as §1
# EHF = target: T5, EHF (Homo sapiens, UniProt Q9NZC4 1-300); settings: protein: recombinant; tags: N-terminal GST; dsDNA, one strand shown
# T5 sequence: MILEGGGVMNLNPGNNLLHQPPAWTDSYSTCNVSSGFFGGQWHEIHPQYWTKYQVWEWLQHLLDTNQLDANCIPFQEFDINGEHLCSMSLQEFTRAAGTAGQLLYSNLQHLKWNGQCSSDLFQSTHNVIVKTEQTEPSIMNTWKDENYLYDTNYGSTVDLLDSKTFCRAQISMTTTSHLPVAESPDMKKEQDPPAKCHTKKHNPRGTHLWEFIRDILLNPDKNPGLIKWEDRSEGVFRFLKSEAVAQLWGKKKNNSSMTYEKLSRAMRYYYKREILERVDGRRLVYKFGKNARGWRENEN
# Summary of the method: as §1
# SPI1 = SPI1 (Homo sapiens, UniProt P17947 1-270); settings: protein: recombinant; tags: N-terminal GST; dsDNA, one strand shown
# Summary of the method: as §1
# SPIB = SPIB (Homo sapiens, UniProt Q01892 1-262); settings: protein: recombinant; tags: N-terminal GST; dsDNA, one strand shown
# Summary of the method: as §1
# ELK3 = target: T6, ELK3 (Homo sapiens, UniProt P41970 1-407); settings: protein: recombinant; tags: N-terminal GST; dsDNA, one strand shown
# T6 sequence: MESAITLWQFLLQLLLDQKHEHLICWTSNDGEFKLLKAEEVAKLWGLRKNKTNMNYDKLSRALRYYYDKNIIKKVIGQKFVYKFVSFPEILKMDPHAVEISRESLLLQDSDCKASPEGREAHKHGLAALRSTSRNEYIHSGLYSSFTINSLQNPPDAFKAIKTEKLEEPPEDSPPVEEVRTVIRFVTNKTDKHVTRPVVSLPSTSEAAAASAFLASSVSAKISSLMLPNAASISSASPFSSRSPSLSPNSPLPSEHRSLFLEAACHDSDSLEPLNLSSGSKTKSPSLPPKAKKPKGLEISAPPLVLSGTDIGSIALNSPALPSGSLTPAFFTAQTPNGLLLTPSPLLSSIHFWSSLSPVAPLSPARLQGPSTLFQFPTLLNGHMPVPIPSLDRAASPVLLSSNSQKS
# Summary of the method: as §1
# FEV = target: T7, FEV (Homo sapiens, UniProt Q99581 1-238); settings: protein: recombinant; tags: N-terminal GST; dsDNA, one strand shown
# T7 sequence: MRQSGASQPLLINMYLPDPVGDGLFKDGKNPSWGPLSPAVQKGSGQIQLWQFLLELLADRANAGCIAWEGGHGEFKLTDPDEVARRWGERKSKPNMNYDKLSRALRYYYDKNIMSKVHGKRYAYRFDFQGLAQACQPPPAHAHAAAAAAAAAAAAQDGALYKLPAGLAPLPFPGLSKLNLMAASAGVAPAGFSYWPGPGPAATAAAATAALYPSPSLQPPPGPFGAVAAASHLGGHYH
# Summary of the method: as §1
# ETV5 = ETV5 (Homo sapiens, UniProt P41161 1-510); settings: protein: recombinant; tags: N-terminal GST; dsDNA, one strand shown
# Summary of the method: as §1
# HSF1 = HSF1 (Homo sapiens, UniProt Q00613 1-529); settings: protein: recombinant; tags: N-terminal GST; chain copies: 3; dsDNA, one strand shown
# Summary of the method: as §1
# SPIC = target: T8, SPIC (Homo sapiens, UniProt Q8N5J4 1-248); settings: protein: recombinant; tags: N-terminal GST; dsDNA, one strand shown
# T8 sequence: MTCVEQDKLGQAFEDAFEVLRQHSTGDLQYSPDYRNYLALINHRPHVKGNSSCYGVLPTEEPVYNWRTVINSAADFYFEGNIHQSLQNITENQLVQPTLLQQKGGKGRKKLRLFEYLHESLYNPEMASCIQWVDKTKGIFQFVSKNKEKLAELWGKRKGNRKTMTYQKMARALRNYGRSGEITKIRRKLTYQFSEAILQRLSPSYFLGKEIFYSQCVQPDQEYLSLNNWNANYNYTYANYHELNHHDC
# Summary of the method: as §1
# ELF4 = ELF4 (Homo sapiens, UniProt Q99607 1-663); settings: protein: recombinant; tags: N-terminal GST; dsDNA, one strand shown
# Summary of the method: as §1
# ELK4 = target: T9, ELK4 (Homo sapiens, UniProt P28324-2 1-405); settings: protein: recombinant; tags: N-terminal GST; dsDNA, one strand shown
# T9 sequence: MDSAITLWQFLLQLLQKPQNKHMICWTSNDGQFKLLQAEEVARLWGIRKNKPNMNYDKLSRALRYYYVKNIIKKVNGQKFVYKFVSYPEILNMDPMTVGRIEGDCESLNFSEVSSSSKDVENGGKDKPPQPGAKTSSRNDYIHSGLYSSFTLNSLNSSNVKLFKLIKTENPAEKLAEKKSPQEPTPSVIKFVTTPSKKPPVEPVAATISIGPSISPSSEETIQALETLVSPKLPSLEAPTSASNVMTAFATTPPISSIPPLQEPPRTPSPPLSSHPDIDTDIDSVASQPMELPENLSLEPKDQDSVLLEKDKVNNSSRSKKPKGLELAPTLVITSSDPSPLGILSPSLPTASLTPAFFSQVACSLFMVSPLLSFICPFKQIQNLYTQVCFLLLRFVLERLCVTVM
# Summary of the method: as §1
# ETV2 = target: T10, ETV2 (Homo sapiens, UniProt O00321 1-342); settings: protein: recombinant; tags: N-terminal GST; dsDNA, one strand shown
# T10 sequence: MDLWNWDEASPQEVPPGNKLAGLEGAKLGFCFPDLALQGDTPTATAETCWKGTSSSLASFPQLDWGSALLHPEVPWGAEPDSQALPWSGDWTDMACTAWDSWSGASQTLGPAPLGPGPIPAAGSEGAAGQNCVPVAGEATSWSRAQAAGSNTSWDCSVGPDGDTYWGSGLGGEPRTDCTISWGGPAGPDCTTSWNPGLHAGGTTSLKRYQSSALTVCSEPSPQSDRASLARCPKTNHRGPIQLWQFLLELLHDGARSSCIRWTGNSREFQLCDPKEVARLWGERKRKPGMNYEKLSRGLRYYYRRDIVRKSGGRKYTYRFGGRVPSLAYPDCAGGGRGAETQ
# Summary of the method: as §1
# ELF3 = target: T11, ELF3 (Homo sapiens, UniProt P78545 1-371); settings: protein: recombinant; tags: N-terminal GST; dsDNA, one strand shown
# T11 sequence: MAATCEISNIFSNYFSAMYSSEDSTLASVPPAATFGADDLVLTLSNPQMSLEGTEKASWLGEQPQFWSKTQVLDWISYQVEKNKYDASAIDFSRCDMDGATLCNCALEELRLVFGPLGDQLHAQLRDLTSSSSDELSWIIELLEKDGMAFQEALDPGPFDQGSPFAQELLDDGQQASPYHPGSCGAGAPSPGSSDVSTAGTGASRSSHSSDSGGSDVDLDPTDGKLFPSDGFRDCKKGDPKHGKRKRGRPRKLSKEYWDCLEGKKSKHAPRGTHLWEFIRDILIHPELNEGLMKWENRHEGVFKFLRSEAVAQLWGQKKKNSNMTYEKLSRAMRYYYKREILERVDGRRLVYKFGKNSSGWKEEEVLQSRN
# Summary of the method: as §1
# CRX = CRX (Homo sapiens, UniProt O43186 1-299); settings: protein: recombinant; tags: N-terminal GST; dsDNA, one strand shown
# Summary of the method: as §1
# ETV1 = ETV1 (Homo sapiens, UniProt P50549 1-477); settings: protein: recombinant; tags: N-terminal GST; dsDNA, one strand shown
# Summary of the method: as §1
# Sequence of ELF1 (P32519 whole entry): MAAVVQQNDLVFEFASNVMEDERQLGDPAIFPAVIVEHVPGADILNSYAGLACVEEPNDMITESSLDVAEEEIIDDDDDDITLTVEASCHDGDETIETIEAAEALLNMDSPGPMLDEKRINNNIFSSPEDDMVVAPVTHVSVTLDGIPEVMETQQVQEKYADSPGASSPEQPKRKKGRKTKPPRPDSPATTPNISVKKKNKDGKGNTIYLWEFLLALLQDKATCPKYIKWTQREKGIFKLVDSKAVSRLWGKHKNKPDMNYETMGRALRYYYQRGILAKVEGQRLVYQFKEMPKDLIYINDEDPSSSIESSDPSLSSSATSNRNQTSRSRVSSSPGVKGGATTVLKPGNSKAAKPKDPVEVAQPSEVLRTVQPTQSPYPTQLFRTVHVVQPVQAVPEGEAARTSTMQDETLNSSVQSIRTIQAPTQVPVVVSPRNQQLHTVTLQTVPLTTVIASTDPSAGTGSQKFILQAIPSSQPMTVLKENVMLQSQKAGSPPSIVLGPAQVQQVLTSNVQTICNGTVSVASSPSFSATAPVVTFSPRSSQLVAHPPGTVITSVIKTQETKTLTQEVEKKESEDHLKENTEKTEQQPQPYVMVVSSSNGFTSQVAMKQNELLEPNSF
# Sequence of SPIB (Q01892 whole entry): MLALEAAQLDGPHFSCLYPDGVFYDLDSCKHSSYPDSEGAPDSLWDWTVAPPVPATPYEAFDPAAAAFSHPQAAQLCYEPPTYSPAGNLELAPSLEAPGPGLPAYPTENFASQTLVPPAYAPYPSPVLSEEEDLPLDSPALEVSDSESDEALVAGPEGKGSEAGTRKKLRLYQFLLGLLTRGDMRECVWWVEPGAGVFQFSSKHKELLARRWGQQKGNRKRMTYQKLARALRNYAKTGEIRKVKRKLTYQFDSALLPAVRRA
# Sequence of CRX (O43186 whole entry): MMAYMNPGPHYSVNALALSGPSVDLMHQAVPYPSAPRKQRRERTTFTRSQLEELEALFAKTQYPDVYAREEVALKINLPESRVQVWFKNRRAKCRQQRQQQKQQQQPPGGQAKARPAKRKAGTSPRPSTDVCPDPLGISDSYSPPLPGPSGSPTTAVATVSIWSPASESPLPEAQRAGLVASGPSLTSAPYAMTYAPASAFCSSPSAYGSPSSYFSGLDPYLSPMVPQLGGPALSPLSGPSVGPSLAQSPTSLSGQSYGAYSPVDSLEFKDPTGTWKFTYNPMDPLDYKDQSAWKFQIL
# Sequence of ETV1 (P50549 whole entry): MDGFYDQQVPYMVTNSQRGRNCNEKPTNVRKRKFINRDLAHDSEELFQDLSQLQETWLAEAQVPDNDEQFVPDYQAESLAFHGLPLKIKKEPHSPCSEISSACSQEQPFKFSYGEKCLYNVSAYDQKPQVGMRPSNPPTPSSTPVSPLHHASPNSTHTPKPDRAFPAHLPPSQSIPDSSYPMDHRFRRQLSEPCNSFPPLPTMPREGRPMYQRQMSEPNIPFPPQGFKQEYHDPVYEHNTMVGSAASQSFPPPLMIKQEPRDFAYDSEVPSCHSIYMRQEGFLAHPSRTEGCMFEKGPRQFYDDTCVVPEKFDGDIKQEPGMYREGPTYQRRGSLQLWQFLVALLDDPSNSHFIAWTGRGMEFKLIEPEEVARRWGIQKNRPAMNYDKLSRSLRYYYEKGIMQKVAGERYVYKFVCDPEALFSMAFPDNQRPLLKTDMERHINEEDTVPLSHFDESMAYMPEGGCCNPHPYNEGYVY
# Sequence of ELF4 (Q99607 whole entry): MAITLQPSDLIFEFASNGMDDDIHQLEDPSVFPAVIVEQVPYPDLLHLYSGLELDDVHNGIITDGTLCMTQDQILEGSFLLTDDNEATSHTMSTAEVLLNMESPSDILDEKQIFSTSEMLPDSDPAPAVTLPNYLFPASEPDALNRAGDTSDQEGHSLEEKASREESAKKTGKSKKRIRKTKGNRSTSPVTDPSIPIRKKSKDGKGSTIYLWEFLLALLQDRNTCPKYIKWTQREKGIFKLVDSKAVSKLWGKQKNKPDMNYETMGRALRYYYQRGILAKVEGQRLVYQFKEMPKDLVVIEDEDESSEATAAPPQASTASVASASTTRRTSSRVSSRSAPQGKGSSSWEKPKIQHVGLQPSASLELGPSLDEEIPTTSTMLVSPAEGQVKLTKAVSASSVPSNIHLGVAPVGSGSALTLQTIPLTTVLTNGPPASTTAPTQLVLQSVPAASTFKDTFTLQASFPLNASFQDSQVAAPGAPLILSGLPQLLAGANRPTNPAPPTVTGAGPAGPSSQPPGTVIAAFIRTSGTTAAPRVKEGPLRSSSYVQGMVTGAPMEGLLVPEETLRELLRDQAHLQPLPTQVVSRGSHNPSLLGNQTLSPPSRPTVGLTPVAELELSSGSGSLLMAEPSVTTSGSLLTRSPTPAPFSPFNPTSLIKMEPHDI
# Sequence of ETV5 (P41161 whole entry): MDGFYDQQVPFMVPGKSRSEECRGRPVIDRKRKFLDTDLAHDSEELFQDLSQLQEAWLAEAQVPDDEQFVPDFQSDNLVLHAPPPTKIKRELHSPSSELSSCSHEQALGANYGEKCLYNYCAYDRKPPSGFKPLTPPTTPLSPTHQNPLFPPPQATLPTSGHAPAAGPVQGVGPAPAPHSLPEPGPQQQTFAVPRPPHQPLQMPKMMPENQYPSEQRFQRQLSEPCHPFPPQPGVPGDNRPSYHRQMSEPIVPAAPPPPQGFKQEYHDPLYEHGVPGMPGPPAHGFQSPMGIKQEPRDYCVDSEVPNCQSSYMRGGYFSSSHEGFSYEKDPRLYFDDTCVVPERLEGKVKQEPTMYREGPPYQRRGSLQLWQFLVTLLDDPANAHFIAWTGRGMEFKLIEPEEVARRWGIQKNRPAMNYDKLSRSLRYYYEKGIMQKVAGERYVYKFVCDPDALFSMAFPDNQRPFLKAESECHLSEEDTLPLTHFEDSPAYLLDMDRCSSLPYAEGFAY
# Sequence of HSF1 (Q00613 whole entry): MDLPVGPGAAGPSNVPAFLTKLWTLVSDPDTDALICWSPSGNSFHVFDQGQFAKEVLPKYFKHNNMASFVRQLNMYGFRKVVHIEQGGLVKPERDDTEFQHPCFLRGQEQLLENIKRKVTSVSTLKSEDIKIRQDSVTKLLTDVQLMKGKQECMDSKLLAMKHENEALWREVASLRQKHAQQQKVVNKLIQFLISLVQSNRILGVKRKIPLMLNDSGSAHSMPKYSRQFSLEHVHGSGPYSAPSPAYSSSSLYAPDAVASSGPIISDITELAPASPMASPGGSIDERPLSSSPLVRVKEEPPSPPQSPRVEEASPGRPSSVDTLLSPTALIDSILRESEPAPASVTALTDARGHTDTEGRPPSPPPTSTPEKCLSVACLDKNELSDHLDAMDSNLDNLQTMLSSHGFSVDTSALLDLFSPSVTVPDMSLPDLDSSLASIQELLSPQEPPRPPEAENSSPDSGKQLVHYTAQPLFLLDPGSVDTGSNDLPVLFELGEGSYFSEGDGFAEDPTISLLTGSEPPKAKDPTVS
sequence,measurement,setting,value
CTGCGC,binding signal,FLI1,"1.18 fold enrichment (6-mer frequency, TF over GST control)"
same,binding signal,ELK1,"1.4 fold enrichment (6-mer frequency, TF over GST control)"
same,binding signal,GABPA,"1.34 fold enrichment (6-mer frequency, TF over GST control)"
same,binding signal,ERG,"1.37 fold enrichment (6-mer frequency, TF over GST control)"
same,binding signal,ELF1,"1.45 fold enrichment (6-mer frequency, TF over GST control)"
same,binding signal,EHF,"1.4 fold enrichment (6-mer frequency, TF over GST control)"
same,binding signal,SPI1,"1.31 fold enrichment (6-mer frequency, TF over GST control)"
same,binding signal,SPIB,"1.34 fold enrichment (6-mer frequency, TF over GST control)"
same,binding signal,ELK3,"1.22 fold enrichment (6-mer frequency, TF over GST control)"
same,binding signal,FEV,"1.38 fold enrichment (6-mer frequency, TF over GST control)"
same,binding signal,ETV5,"1.34 fold enrichment (6-mer frequency, TF over GST control)"
same,binding signal,HSF1,"1.1 fold enrichment (6-mer frequency, TF over GST control)"
same,binding signal,SPIC,"1.22 fold enrichment (6-mer frequency, TF over GST control)"
same,binding signal,ELF4,"1.32 fold enrichment (6-mer frequency, TF over GST control)"
same,binding signal,ELK4,"1.2 fold enrichment (6-mer frequency, TF over GST control)"
same,binding signal,ETV2,"1.46 fold enrichment (6-mer frequency, TF over GST control)"
same,binding signal,ELF3,"1.27 fold enrichment (6-mer frequency, TF over GST control)"
same,binding signal,CRX,"1.11 fold enrichment (6-mer frequency, TF over GST control)"
same,binding signal,ETV1,"1.58 fold enrichment (6-mer frequency, TF over GST control)"
